Measurements reported in ChEMBL document CHEMBL1201862, “PubChem BioAssay data set” (2004).
About 1,400 (0.36%) of roughly 390,000 compounds were called active. Inconclusive results (about 2%) are left out. No cut-off for these calls is given here. The entries come from a sample that favours actives as a whole.

Target: Flap endonuclease 1 (Homo sapiens) (UniProt P39748)
Experiment: qHTS Assay for the Inhibitors of Human Flap endonuclease 1 (FEN1). [Related pubchem assays (depositor defined):AID488813]
Assay type: functional

Chain of Flap endonuclease 1 (Homo sapiens) (P39748 whole entry): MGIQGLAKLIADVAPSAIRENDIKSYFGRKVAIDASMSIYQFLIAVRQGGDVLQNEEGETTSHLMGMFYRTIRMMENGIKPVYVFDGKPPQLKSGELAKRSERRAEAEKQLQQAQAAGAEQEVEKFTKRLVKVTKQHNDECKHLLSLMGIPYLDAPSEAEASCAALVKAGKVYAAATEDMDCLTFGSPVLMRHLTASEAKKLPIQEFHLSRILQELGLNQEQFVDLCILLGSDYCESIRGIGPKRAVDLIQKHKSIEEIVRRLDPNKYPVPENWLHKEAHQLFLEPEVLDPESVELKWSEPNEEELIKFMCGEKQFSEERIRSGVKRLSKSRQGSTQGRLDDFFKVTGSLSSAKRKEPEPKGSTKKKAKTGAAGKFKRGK

Structure (SMILES) | Potency
NCC(O)c1ccc(O)c(O)c1 (stereo not drawn) | 2990 nM (active)
Nc1nc2ccc(OC(F)(F)F)cc2s1 | inactive
CC(=O)c1ccc(NC(=O)NNS(=O)(=O)c2ccc([N+](=O)[O-])cc2)cc1 | inactive
Cc1ccc(C)c(NC(=O)CN(C)C(=O)C2COc3ccccc3O2)c1 (stereo not drawn) | inactive
CC(N)(Cc1ccc(O)c(O)c1)C(=O)O (stereo not drawn) | 2380 nM (active)
CCOC(=O)CN1C(=O)N[C@@H](c2cccc(C(F)(F)F)c2)C(C(=O)OC)=C1C | inactive
C=CCN1C2CCCC1CC(N=C(S)Nc1cccc(OC)c1)C2 (stereo not drawn) | inactive
ICCCCN1C=S(CI)c2ccccc21 (stereo not drawn) | 50100 nM (active)
